# Measured values: PubChem BioAssay AID1259415 (National Center for Advancing Translational Sciences (NCATS), 2018)
# In all, about 410,000 compounds went through this assay and about 18,000 (4.4%) were called active. Roughly 7% stayed inconclusive and do not appear here. This is one part of a sample in which actives are shown more often than they occur. Cut-off read from the data, not from the text of the source: active = activity change below about -60%; inconclusive = no clear call, values can overlap the other calls; inactive = above about -39%.
# Experiment: qHTS Assay for inhibitors of the human cytomegalovirus (HCMV)
# Conditions: HFF cells, HCMV-luciferase reporter, 72 h; at 57.5 µM; hits give low values
# How it was run: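 Cell-based, HFFs, 1000 cells/well, 16 h 37C; cpds in DMSO + HCMV-luc, MOI 1 PFU/cell; 72 h 37C; OneGlo luminescence after 5 min RT; norm. to buffer vs Salinomycin 10uM.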
# % is set by controls: 0 for no effect and ±100 for the full control effect.
row,SMILES,"activity change, negative = inhibition"
1,O=C(CCC(=O)N/N=C/c1ccc(Br)o1)N/N=C/c1ccc(Br)o1,-61.8% (active)
2,Cc1nc(N)sc1-c1ccccc1,-23.6% (inactive)
3,COc1ccnc(Oc2ccccc2)n1,5% (inactive)
4,Cc1ccc(CNC(=O)Cn2c(=O)ccc3cc(S(=O)(=O)N4CCCC4)ccc32)cc1,-10.3% (inactive)
5,CC(C)CCNC(=O)CSc1nc2ccccc2nc1Cc1ccc(Cl)cc1,-7.66% (inactive)
6,Oc1ccc(Br)cc1/C=N/Nc1ccccn1,-97% (active)
7,COC(=O)c1ccccc1NC(=O)c1ccc(COc2ccccc2Cl)o1,14.7% (inactive)
8,Cc1nc2nc(C)c(NS(=O)(=O)c3ccc(C(C)(C)C)cc3)c(=O)n2[nH]1,2.48% (inactive)
9,COc1cc2c(C(=O)N(C)c3cc(Cl)ccc3OC)cn(C)c(=O)c2cc1OC,-37.5% (inactive)
10,COc1cccc(C(=O)N(Cc2cccc(Cl)c2)Cc2ccco2)c1,-7.17% (inactive)
11,CCOc1ccc(NC(=O)c2cc(C)nc3ccccc23)cc1,-60.4% (active)
12,Cc1cccc2cc(CN(Cc3nnnn3Cc3ccccc3)C3CCCC3)c(=O)[nH]c12,-5.56% (inactive)
13,COc1ccc(-n2nc3c(c2NC(=O)c2ccc(N4C(=O)CCC4=O)cc2)CSC3)cc1,0% (inactive)
14,COc1cccc(/C=C2\Sc3ccc(C(=O)NCC4CCCO4)cc3N(C)C2=O)c1 (stereo not given),-14.4% (inactive)
15,COc1ccc(NC(=O)NCCN2CCN(c3ccc(C)cc3)CC2)c(Cl)c1,14.9% (inactive)
16,CCOc1ccc(N2C(=O)CC(N(CCc3ccc(OC)c(OC)c3)C(=S)Nc3ccccc3)C2=O)cc1 (stereo not given),-67.5% (active)
17,Cc1cccc(NC(=O)Cn2cc(S(=O)(=O)Cc3ccccc3Cl)c3ccccc32)c1,0% (inactive)
18,COC(=O)c1ccc2nc(-c3ccc(Cl)cc3)c(Cc3cccc(F)c3)n2c1,-17.1% (inactive)
19,CC(=O)c1ccc(NC(=O)COc2ccccc2-c2nc(-c3ccccc3)no2)cc1,13.9% (inactive)
20,CCOC(=O)[C@]12CCC=C1N(CCC1=CCCCC1)C(=O)[C@H](CC(=O)NCc1ccc(C)o1)C2,-0.404% (inactive)
21,O=C(CC(c1cccs1)N1Cc2ccccc2C1=O)Nc1ccc(F)cc1F (stereo not given),5.86% (inactive)
22,COc1ccc(S(=O)(=O)NCc2cccn2Cc2cccc(C)c2)cc1Cl,-8.25% (inactive)
23,CCOc1ccc(CCNC(=O)c2c(C)oc3ncn(C)c(=O)c23)cc1,-13.7% (inactive)
24,Oc1c(Cl)cc(Cl)c(Cl)c1Cc1c(O)c(Cl)cc(Cl)c1Cl,-95.4% (active)
25,C[C@H](CO)N1C[C@H](C)[C@@H](CN(C)C(=O)Nc2ccccc2F)OCc2cn(nn2)CCCC1=O,-6.88% (inactive)
